Assay results as given in PubChem BioAssay (NCI).
This is part of a sample that, as a whole, favours compounds with a hit. Of some 83,000 tested, about 20% had one in any assay.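 96-well plates, one dose, 48 hours. Percent growth reported; active if below 10.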 Unmarked numbers belong to inactive results. The source made the active and inactive calls.

Legend:
Experiment in all cases: NCI-60 one-dose screen, 48 h (100 = growth as untreated, 0 = no growth, -100 = all killed)
Settings in all cases: 10 µM unless noted
SK-MEL-2 melanoma = test system: SK-MEL-2 melanoma
SN12C renal = test system: SN12C renal
UO-31 renal = test system: UO-31 renal
TK-10 renal = test system: TK-10 renal
ACHN renal = test system: ACHN renal
CAKI-1 renal = test system: CAKI-1 renal
A498 renal = test system: A498 renal
CCRF-CEM leukemia = test system: CCRF-CEM leukemia
MOLT-4 leukemia = test system: MOLT-4 leukemia
SR leukemia = test system: SR leukemia
RPMI-8226 leukemia = test system: RPMI-8226 leukemia
OVCAR-8 ovarian = test system: OVCAR-8 ovarian
OVCAR-5 ovarian = test system: OVCAR-5 ovarian
OVCAR-4 ovarian = test system: OVCAR-4 ovarian
IGROV1 ovarian = test system: IGROV1 ovarian
OVCAR-3 ovarian = test system: OVCAR-3 ovarian
HS 578T breast = test system: HS 578T breast
NCI/ADR-RES ovarian = test system: NCI/ADR-RES ovarian
SK-OV-3 ovarian = test system: SK-OV-3 ovarian

SMILES	growth (SK-MEL-2 melanoma)	growth (SN12C renal)	growth (UO-31 renal)	growth (TK-10 renal)	growth (ACHN renal)	growth (CAKI-1 renal)	growth (A498 renal)	growth (CCRF-CEM leukemia)	growth (MOLT-4 leukemia)	growth (SR leukemia)	growth (RPMI-8226 leukemia)	growth (OVCAR-8 ovarian)	growth (OVCAR-5 ovarian)	growth (OVCAR-4 ovarian)	growth (IGROV1 ovarian)	growth (OVCAR-3 ovarian)	growth (HS 578T breast)	growth (NCI/ADR-RES ovarian)	growth (SK-OV-3 ovarian)
COc1ccc(C(=O)n2nc(/C=C/c3ccc(O)c(OC)c3)cc2/C=C/c2ccc(O)c(OC)c2)cc1	-34.1% (active)	12.8%	-1.75% (active)	24.7%	7.64% (active)	20.4%	-14.8% (active)	-11.6% (active)	-18.4% (active)	-9.23% (active)	-27.3% (active)	-5.24% (active)	-18.8% (active)	-7.85% (active)	12.8%	1.05% (active)	0.538% (active)	26%	
COc1ccc(C2C=C(c3ccc(N)cc3)N=C3SC=CN32)cc1OC (stereo not given)	108%	105%	82.2%	98.1%	99.9%	101%	108%	97.7%	90.6%		101%	98.7%	108%	102%	101%	107%	127%	106%	115%
CC1(C)C(=O)/C(=C\c2ccc(C(F)(F)F)cc2)C[C@]2(C)[C@H]3CC[C@@H]4[C@H]5[C@H](C(=O)/C=C/c6ccc(C(F)(F)F)cc6)CC[C@]5(CO)CC[C@@]4(C)[C@]3(C)CC[C@@H]12	105%	91.8%	66.6%	126%	91.9%	56.2%	93.7%	90.5%	82.5%	82.2%	88.6%	79.6%	107%	96.6%	92.4%	97%	95.8%	99.1%	
O=C(Nc1cccc(-n2cc(-c3ccncc3)c(-c3ccc(Cl)c(O)c3)n2)c1)Nc1ccc(Cl)c(Cl)c1	-25.4% (active)	18%	21%	7.16% (active)	12.8%	22.5%	31.1%	13.7%	7.64% (active)		7.89% (active)	11.7%	56.4%	29.4%	28.7%	-4.74% (active)	36.1%	20.9%	18.7%
COc1ccc(OC)c(C2OC(c3ccc4ccccc4c3O)=NN2C(C)=O)c1 (stereo not given)	60.7%	80.6%	63.4%	80.7%	69.5%	87.6%	37.4%	69.2%	61.8%		66.6%	81%	102%	75.5%	75.8%	52.4%		59.2%	58%
COc1ccc(-c2cc(-c3ccccc3)nc(SCCCC(=O)NO)n2)cc1OC	-1.51% (active)	13.8%	-39.6% (active)	4.89% (active)	-0.775% (active)	-37.9% (active)	-24.9% (active)	6.42% (active)	2.96% (active)	4.39% (active)			11%	6.41% (active)	15.6%	-22.7% (active)	18%	-12.3% (active)	
COC(=O)C(Sc1ccc(Cl)cc1)C1SC(=S)N(Cc2ccccc2)C1=O (stereo not given)	96.3%	82.3%	60.2%	115%	97.6%	100%	102%	20.5%	62.1%	50.8%	84.6%	101%	118%			105%		102%	108%
C=C1CCC2C(C)(CO)C(O)CCC2(C)C1CC(NCc1ccccc1)C1=CCOC1=O (stereo not given)	101%	93.1%	87.9%	103%	100%	90.3%	106%	105%	108%	99.8%		94%	94.3%	97.8%	102%	105%	104%	95.9%	105%
COc1cc(/C=C/c2cc(/C=C/c3ccc(O)c(OC)c3)n(C(N)=O)n2)ccc1O	-52.7% (active)	-5.22% (active)	-22.1% (active)	4.79% (active)	-11.2% (active)	14.1%	-24.4% (active)	-22.9% (active)	-33% (active)	-3.77% (active)	-44% (active)	-6.69% (active)	-30.7% (active)	-6.24% (active)	1.18% (active)	-72.7% (active)	-11.3% (active)	7.68% (active)	
COc1ccc(C2C=C(c3ccc(OC)c(OC)c3)N=C3SC=C(C)N32)c(Br)c1 (stereo not given)	101%	108%	94.8%	107%	95%	99.9%	115%	101%	84%		102%	99.2%	92.8%	99.6%	105%	112%	116%	113%	107%
O=S(=O)(NCCNc1nccc(-c2c(-c3cccc(O)c3)nc3sccn23)n1)c1ccc(F)cc1	41.7%	63.9%	83.4%	108%	60.2%	82.7%	76.4%	41.7%	44.5%		76.2%	67.6%	107%	103%	63.7%	86.8%	83%	97.9%	85.9%
COc1cc(-c2nn(-c3cccc(NC(=O)Nc4cc(C(F)(F)F)cc(C(F)(F)F)c4)c3)cc2-c2ccncc2)ccc1Cl	-52.1% (active)	-8.08% (active)	-29.2% (active)	-26.7% (active)	10.5%	18.5%	-14.6% (active)	-27.3% (active)	-24.5% (active)		-11.7% (active)	-12.7% (active)	16.3%	17.2%	19.9%	-57.9% (active)	-25.8% (active)	1.11% (active)	-9.79% (active)
COc1ccc(/C=C2\CN(Cc3cn(CCNc4ccnc5cc(Cl)ccc45)nn3)C/C(=C\c3ccc(OC)c(OC)c3)C2=O)cc1OC	-19.7% (active)	-0.659% (active)	80.5%	8.71% (active)	51.4%	97.4%	32.5%	0.689% (active)	-3.65% (active)		-1.73% (active)	-3.77% (active)	18.1%	29.8%	7.35% (active)	-13.9% (active)		103%	
Fc1ccc(CNCCNc2ncnc3c2cnn3-c2ccccc2)cc1	113%	89.2%	62.1%	102%	100%	87.2%	77.1%	86.9%	89.1%		84.6%		98.6%	97.4%	94.2%	109%	92.1%	95.8%	94.6%
Nc1cc2c([nH]c[n+]2CC#CCCl)c(SCC#CCCl)n1	-30% (active)	-10.9% (active)	-76.8% (active)	-4.18% (active)	-34.7% (active)	6.37% (active)	-52.1% (active)	8.89% (active)	-1.5% (active)		-2.17% (active)	0.0129% (active)	-76.9% (active)		-57% (active)	-21.1% (active)	47.3%	-24.2% (active)	-21.7% (active)
O=C(/C=C/c1cc(-c2ccc3c(c2)OCO3)n[nH]1)c1ccc2c(c1)OCO2	96.6%	88.9%	74.5%	106%		95.1%	93.3%	72.9%	83.4%	44.5%	56.6%	86.9%		71.3%	91.6%	90.7%	95.2%	102%	109%
COc1cc(-c2nn(-c3cccc(NC(=O)c4ccc(N5CCOCC5)c(C(F)(F)F)c4)c3)cc2-c2ccncc2)ccc1Cl	-8.84% (active)	31%	24.6%	17.8%	21.3%	39.9%	-29.7% (active)	0.907% (active)	4.07% (active)		8.3% (active)		34.7%	52.3%	41.8%	-29.8% (active)	-13.6% (active)	-7.13% (active)	1.88% (active)
